In the library only some 21% were active in any assay of this set; here they are far more common.
RORg inh: qHTS for inhibitors of ROR gamma transcriptional activity; Nuclear receptor ROR-gamma (Mus musculus), P51450; Drosophila S2 Gal4-RORgamma UAS-luciferase reporter, 20 h; Potency, µM (series often up to 53.6 µM), inactives show top-dose activity change, negative = inhibition, hits mostly inhibitors; 310,000 tested, 5.4% active; AID 2551, 2010; also: potency is read from the fitted curve at half-maximal effect; nearly all actives have a fitted effect of over 60% in size
Target sequence (P51450 whole entry, looked up, the tested form may be a part): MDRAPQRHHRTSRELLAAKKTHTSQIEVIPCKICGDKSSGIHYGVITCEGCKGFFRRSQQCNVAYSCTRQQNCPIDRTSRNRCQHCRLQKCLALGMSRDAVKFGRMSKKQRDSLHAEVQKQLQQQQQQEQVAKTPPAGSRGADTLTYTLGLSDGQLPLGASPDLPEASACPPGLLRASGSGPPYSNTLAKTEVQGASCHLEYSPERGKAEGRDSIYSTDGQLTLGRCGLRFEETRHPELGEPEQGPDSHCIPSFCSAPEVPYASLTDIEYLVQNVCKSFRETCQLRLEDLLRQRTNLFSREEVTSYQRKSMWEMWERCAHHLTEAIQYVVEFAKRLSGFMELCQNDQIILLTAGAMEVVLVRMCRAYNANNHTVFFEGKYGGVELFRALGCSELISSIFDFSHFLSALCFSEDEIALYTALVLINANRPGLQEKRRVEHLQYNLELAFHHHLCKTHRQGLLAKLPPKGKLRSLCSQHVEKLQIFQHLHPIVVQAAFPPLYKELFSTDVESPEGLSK
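Using a luciferase readout, inhibitors were identified by reduced reporter activity in Drosophila cells coexpressing a copper-inducible Gal4–ROR gamma fusion and UAS-driven Photinus luciferase, incubated 20 hr after 700 uM copper sulfate.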
IL-1B inflam inh: qHTS for Inhibitors of Inflammasome Signaling: IL-1-beta AlphaLISA Primary Screen. THP-1 LPS/ATP IL-1B secretion, AlphaLISA, 16 h; hits give low values. 360,000 tested, 4.7% active. activity change, % at 57.5 µM; in the data active = activity change below about -50%; inconclusive = mostly about -30% to -49%
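THP-1 cells pretreated 1 hr with compounds (up to 57.5 uM final), then stimulated with LPS (250 ng/mL final) plus ATP (1.25 mM final); secreted IL-1B measured by AlphaLISA after 16 hr, decreased signal indicating inhibition.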
Gal4-VP16 FLuc: VP16 counterscreen qHTS for inhibitors of ROR gamma transcriptional activity | 310,000 tested, 3.5% active | Drosophila S2 Gal4-VP16 UAS-luciferase, luminescence, 20 h | Potency, µM (highest dose often 53.6 µM), for the others: at the top dose activity, negative = inhibition, most hits filed as inhibitors;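 also: Gal4-VP16 expression switched on by copper sulfate through the metallothionein promoter; potency is read from the fitted curve at half-maximal effect; nearly all actives have a fitted effect of over 50% in size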
ELG1 repair inh: qHTS screen for small molecules that inhibit ELG1-dependent DNA repair in human embryonic kidney (HEK293T) cells expressing luciferase-tagged ELG1; HEK293T ELG1-luciferase reporter, luminescence, 16 h; DNA damage induced by 5-fluorouridine; 330,000 tested, 2.3% active; Potency, µM (highest dose often 46.1 µM), without a hit: top-dose activity change, negative = inhibition, most hits filed as inhibitors; AID 504467, 2011; also: potency is read from the fitted curve at half-maximal effect; nearly all actives have a fitted effect of over 55% in size
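Luminescence from the luciferase reporter, measured 30 min after ONE-Glo reagent at room temperature, was the read-out. Beforehand, 2,000 cells per well were exposed for 16 hr at 37 °C to 5-fluorouridine together with compound or vehicle.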
TDP1 cell noCPT: qHTS for Inhibitors of human tyrosyl-DNA phosphodiesterase 1 (TDP1): qHTS in cells in absence of CPT. DT40 Tdp1-/- hTDP1 cells, no CPT, ATP luminescence, 48 h. Potency, µM (highest dose often 46.2 µM), for inactives: at the top dose activity change, negative = growth inhibition, actives largely listed as inhibitors. 420,000 tested, 15% active; also: potency is read from the fitted curve at half-maximal effect; nearly all actives have a fitted effect of over 55% in size
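Seeded 400 DT40-hTDP1 cells/well (vehicle DMSO, no 20 nM CPT); pinned compounds; ≥48 hr at 37 °C; CellTiter-Glo luminescence as viability measure.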
DT40 TDP1 CPT: qHTS for Inhibitors of human tyrosyl-DNA phosphodiesterase 1 (TDP1): qHTS in cells in presence of CPT. chicken DT40 Tdp1-/-;hTDP1 cells + 20 nM CPT, ATP luminescence, 48 h. Potency, µM (titrated, usually from 46.2 µM), without a hit: top-dose activity change, negative = growth inhibition, actives largely listed as inhibitors. 420,000 tested, 12% active; also: potency is read from the fitted curve at half-maximal effect; nearly all actives have a fitted effect of over 55% in size
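Chicken DT40 Tdp1-/- cells complemented with human TDP1, 400 cells/well, exposed to compounds plus 20 nM camptothecin for at least 48 h at 37 C; viability read as ATP content by CellTiter-Glo luminescence.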
* = called active by the depositor; ? = inconclusive; nt = no result shown; [ ] = dose if it differs, or a comment. Unless noted, calls follow the shape of the dose curve; as a rule, active = well fitted curve in the direction sought with a large enough effect; inconclusive = small, poorly fitted or top-dose-only effect, or another doubt; inactive = no such curve, though single readings can be large; an effect the other way counts as inactive or inconclusive. % is scaled to controls: 0 for no effect and ±100 for the full control effect.

SMILES	RORg inh	IL-1B inflam inh	Gal4-VP16 FLuc	ELG1 repair inh	TDP1 cell noCPT	DT40 TDP1 CPT
O=S1(=O)CC(N2CCN(CCO)CC2)CN1Cc1cn(Cc2ccc(C(F)(F)F)cc2)nn1 (stereo not drawn)	nt	14	nt	nt	-20%	-28%
O=C(N/N=C/C1=C(N2CCOCC2)C(=C\c2ccccc2)/CC1)Nc1ccccc1	17%	5	-5%	12%	8.2µM*	12µM*
CC(C)(C)c1ccc(-c2nc(-c3ccncc3)no2)cc1	?	51	?	?	16µM*	?
O=C1CSC(=S)N1N=Cc1ccccc1O	nt	10	nt	nt	9.2µM*	?
Cc1ccc(-n2[nH]c(C)c(/C=N/n3c(C)nc4ccccc4c3=O)c2=O)cc1	18µM*	37	?	-13%	23µM*	6.5µM*
COc1ccc(CCC(=O)NCc2nc3cccnc3n2Cc2ccccc2)cc1	nt	nt	nt	nt	16µM*	?
O=C(NCCc1cnn(-c2ccccc2)c1)c1cc(COc2c(F)cccc2F)on1	43%	-23	1%	0%	?	?
CC1(C(=O)NCCC#N)CCN1C(=O)Cc1ccc(-c2ccccc2)cc1 (stereo not drawn)	nt	21	nt	nt	?	?
CCCCCCC=O	-19%	nt	-9%	nt	nt	nt
O=C(CSc1nc2ccccc2c(=O)n1CCCO)Nc1ccc2c(c1)OCCO2	nt	-18	nt	?	-29%	-21%
CC(=O)Nc1ccc(NC(=O)C2(C)Cc3c(-c4ccc(NC(C)=O)cc4)ccnc3O2)cc1 (stereo not drawn)	nt	-18	nt	nt	2%	1%
O=C(NCC(F)(F)F)c1ccc2sc([C@@H]3O[C@H](CO)[C@H](O)[C@H](O)[C@H]3O)nc2c1	nt	4	nt	nt	-1%	-1%
N#Cc1cccc(-c2nc(Nc3ccccc3)c3ccccc3n2)c1	-10%	nt	-2%	nt	-13%	0%
COc1ccc(C(=O)NCC(O)CN2CCOCC2)cc1[N+](=O)[O-] (stereo not drawn)	-20%	-2	-3%	0%	-7%	-5%
O=C(NCc1ccccc1)c1cccc(NC(=O)C2CC2)c1	nt	2	nt	nt	-18%	-4%
CC1(C(=O)Nc2ccc3[nH]ncc3c2)CCN1C(=O)C1(c2ccccc2)CC1 (stereo not drawn)	nt	-18	nt	nt	-17%	8.2µM*
CCCCC(CC)CNC(=O)c1ccc2c(=O)n(Cc3ccc(OC)cc3)c(=O)[nH]c2c1 (stereo not drawn)	nt	nt	nt	nt	?	21µM*
COc1ccc(C(=O)NC(=S)N2CCCCC2)cc1[N+](=O)[O-]	0.89µM*	-5	1.3µM*	-8%	?	?
CN(CCOc1ccc(Cl)cc1)C(=O)c1cc([N+](=O)[O-])ccc1N1CCOCC1	nt	-5	nt	-4%	12µM*	21µM*
CCOc1ccc(CN2C(=O)c3ccccc3Sc3ccc(C(=O)NCc4ccc5c(c4)OCO5)cc32)cc1	nt	nt	nt	nt	-13%	10%
Cc1cc(N2CCC(C(=O)Nc3ccc(F)cc3)CC2)nc(-c2ccccc2)n1	?	-53*	-5%	-39%	18µM*	-22%
COc1ccc(-c2c(C)nc3c(-c4ccsc4)cnn3c2N)cc1	-34%	-4	?	?	?	?
Cn1c2ccccc2c2ncn(CCCN3CCOCC3)c(=O)c21	31%	13	11%	13%	-15%	-3%
Cc1nn(-c2ccccc2)c2c1C(c1ccc([N+](=O)[O-])cc1)N1C(=N2)C(=O)Nc2ccccc21 (stereo not drawn)	?	-75*	-18%	23µM*	15µM*	?
Nc1cccnc1Sc1ccc([N+](=O)[O-])cn1	4µM*	-17	?	1%	0%	20%
SMILES	RORg inh	IL-1B inflam inh	Gal4-VP16 FLuc	ELG1 repair inh	TDP1 cell noCPT	DT40 TDP1 CPT
CC(C)(C)NC(=O)C(c1ccc(O)cc1)N(Cc1ccc2c(c1)OCO2)C(=O)CCl (stereo not drawn)	nt	11	nt	nt	?	?
N#CC(c1ccc(N)cc1)C(CC(=O)c1ccccc1)c1ccccc1 (stereo not drawn)	nt	-16	nt	nt	29µM*	?
Cc1ccc2oc(=O)n(Cc3ccccc3Cl)c2c1	nt	nt	nt	nt	-13%	1%
CCOCCCNC(=O)/C(C#N)=C/c1ccc(-c2ccc(S(=O)(=O)N3CCOCC3)cc2)o1	42%	5	-10%	?	8.2µM*	12µM*
COc1ccccc1CCn1c(=O)c(-c2ccccc2)nc2cncnc21	-10%	nt	-2%	nt	?	?
Cc1ccc(Cn2c(CCNc3nc(-c4ccc(C)cc4)cs3)nc3cc(C(=O)NCCCO)ccc32)cc1	nt	-8	nt	nt	15µM*	21µM*
CCC(C)(C)n1nnnc1C(c1cc2cc(OC)c(OC)cc2[nH]c1=O)N1CCc2ccccc21 (stereo not drawn)	-2%	0	-20%	?	?	20µM*
Cc1noc(C)c1COc1ccc(C(=O)Nc2ncccc2O)cc1	nt	17	nt	?	?	?
COc1ccc2nc(N3CCOCC3)cc(C)c2c1	12%	-12	-21%	?	5%	4%
O=C(CCS(=O)(=O)c1nc(-c2ccc3c(c2)OCO3)cc(C(F)(F)F)n1)Nc1ccc(F)c(Cl)c1	nt	nt	nt	nt	5.8µM*	2.6µM*
Cc1c2cnn(CC(=O)Nc3c(F)c(F)cc(F)c3F)c(=O)c2c(C)n1Cc1ccccc1F	9%	23	7%	?	-12%	-27%
O=C(c1ccc2c(c1)[nH]c(=S)n1c3ccccc3nc21)N1CCN(c2ncccn2)CC1	4%	-23	0%	0%	?	21µM*
O=C1C(Cl)=C(N2CCCCCC2)C(=O)N1c1ccccc1Cl	2%	-14	0%	7%	11%	-6%
Cc1cccc(N2CCN(C(=O)c3cccn3-c3nnc(N4CCCCC4)s3)CC2)c1C	nt	nt	nt	nt	23µM*	23µM*
C=C(C)Cn1c(SCC(=O)c2ccccc2)nc2sc3c(c2c1=O)CCCC3	nt	nt	nt	nt	?	-2%
CCN(CC(=O)Nc1c(F)cccc1F)C(=O)C1=COCCO1	nt	6	nt	3%	-2%	-18%
